Test results: ChEMBL document CHEMBL3988442, “University of Dundee, Small-Polar-MMV Screening Library” (2021)
“And” between values parts separate entries of the source, which are not always exact repeats. Equal entries are not always repeated. For some assays here: Results with a measured potency or affinity are listed apart.

How the values were obtained:
[1] = target: Protein translocase subunit SecA (Escherichia coli (strain K12)) (UniProt P10408); assay: Assay to Identify E. coli SecA ATPase Inhibitors; type: functional; set-up: scale not given: direction of the effect not stated beside the values; settings: 30 µM
[2] = target: T1, Ubiquitin-activating enzyme e1, putative (Leishmania donovani (strain BPK282A1)) (UniProt E9BSI1); assay: Leishmania donovani Ubiquitin Activating Enzyme (LdE1); type: functional; set-up: scale not given: direction of the effect not stated beside the values; settings: 30 µM
T1 sequence (whole entry): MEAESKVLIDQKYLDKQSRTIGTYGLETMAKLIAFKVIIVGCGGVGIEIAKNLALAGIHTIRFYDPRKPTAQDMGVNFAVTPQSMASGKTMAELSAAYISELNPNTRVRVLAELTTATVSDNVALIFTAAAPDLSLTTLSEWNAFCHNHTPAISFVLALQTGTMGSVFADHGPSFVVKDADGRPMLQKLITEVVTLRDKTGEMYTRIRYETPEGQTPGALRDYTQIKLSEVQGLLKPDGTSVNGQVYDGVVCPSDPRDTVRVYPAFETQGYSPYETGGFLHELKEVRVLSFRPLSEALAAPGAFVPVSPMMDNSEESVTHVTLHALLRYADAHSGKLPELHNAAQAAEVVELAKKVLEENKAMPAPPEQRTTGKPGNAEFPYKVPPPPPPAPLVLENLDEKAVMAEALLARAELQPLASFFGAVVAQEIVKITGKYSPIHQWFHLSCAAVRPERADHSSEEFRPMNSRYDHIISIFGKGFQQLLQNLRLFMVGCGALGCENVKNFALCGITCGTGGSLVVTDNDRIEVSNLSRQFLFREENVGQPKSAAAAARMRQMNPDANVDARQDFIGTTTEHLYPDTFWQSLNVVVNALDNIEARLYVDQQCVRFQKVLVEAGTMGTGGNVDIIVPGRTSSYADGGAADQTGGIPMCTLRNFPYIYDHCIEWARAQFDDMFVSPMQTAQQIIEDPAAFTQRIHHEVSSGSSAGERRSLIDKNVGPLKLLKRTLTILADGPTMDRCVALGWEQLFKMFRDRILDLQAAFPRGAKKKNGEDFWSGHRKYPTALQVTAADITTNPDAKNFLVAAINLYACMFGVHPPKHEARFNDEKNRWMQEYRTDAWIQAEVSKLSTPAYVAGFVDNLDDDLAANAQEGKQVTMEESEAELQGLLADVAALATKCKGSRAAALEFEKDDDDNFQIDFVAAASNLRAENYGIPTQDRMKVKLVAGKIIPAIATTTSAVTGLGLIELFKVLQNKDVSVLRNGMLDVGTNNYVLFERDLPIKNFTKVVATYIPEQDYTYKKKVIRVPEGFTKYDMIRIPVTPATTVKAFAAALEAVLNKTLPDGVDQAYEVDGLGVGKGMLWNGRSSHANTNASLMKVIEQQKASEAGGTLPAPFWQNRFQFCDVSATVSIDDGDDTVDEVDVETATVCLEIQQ

[3] = target: T2, Aspartate--tRNA(Asp/Asn) ligase (Mycobacterium tuberculosis (strain ATCC 25618 / H37Rv)) (UniProt P9WFW3); assay: Assay for Asp RNA synthetase-1 from Mycobacterium tuberculosis; type: functional; set-up: scale not given: direction of the effect not stated beside the values; settings: 30 µM; note: in the data most compounds retested in dose-response had high values
T2 sequence (whole entry): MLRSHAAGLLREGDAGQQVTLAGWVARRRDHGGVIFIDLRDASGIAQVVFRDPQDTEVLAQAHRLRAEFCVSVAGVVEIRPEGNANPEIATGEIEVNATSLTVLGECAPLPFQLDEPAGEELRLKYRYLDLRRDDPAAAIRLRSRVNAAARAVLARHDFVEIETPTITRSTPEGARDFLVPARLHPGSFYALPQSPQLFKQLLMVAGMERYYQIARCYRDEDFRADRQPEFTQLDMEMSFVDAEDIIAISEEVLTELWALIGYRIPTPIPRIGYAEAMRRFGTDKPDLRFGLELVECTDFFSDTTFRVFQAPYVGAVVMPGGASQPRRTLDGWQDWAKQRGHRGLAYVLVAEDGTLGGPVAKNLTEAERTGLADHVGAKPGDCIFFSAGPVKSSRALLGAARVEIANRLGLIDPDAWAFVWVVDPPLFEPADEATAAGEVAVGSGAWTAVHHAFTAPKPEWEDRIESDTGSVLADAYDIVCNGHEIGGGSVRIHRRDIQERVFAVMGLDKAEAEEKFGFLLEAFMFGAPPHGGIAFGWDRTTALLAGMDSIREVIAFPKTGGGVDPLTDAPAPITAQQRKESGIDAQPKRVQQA

[4] = target: AMP-activated protein kinase, AMPK (Homo sapiens) (UniProt P54646+O43741+P54619+Q9UGJ0+Q9Y478+Q13131+Q9UGI9); assay: AMP-dependent Kinase enzyme assay. An in vitro enzyme assay that detects ADP turnover that is directly proportional to AMPK activity. This uses naive AMPK that is activated during the assay with MK-8722; type: functional; set-up: scale not given: direction of the effect not stated beside the values; settings: 30 µM
[5] = target: Sialic acid-binding Ig-like lectin 9 (Homo sapiens) (UniProt Q9Y336); assay: Hs-Siglec9 ALPHAscreen SOP 20170721; set-up: scale not given: direction of the effect not stated beside the values; settings: 10 µM
[6] = test system: Trypanosoma cruzi; assay: Trypanosoma cruzi phosphomannomutase and mannose-1-phosphate guanylyltransferase assay; type: functional; set-up: scale not given: direction of the effect not stated beside the values; settings: 10 µM
[7] = target: T3, Arginase-2, mitochondrial (Homo sapiens) (UniProt P78540); assay: in vitro enzyme assay to detect the production of urea directly proportional to the activity of Arginase II; type: functional; set-up: scale not given: in the data most compounds retested in dose-response had high values; settings: 33.3 µM
T3 sequence (whole entry): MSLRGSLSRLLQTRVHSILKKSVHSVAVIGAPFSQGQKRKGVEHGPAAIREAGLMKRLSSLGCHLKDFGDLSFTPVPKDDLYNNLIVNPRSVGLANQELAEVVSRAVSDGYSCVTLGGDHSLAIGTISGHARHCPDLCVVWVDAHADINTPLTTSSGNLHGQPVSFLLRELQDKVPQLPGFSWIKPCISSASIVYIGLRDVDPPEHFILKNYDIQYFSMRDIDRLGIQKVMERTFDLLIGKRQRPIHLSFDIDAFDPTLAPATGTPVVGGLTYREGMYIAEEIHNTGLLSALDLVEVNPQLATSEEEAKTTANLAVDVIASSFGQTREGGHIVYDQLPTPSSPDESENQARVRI

[8] = target: T4, Proteasome subunit beta (Trypanosoma cruzi) (UniProt O96673); assay: Trypanosoma cruzi proteasome chymotrypsin-like activity (TcProtChymo) assay.; type: functional; set-up: scale not given: in the data most compounds retested in dose-response had high values; settings: 9.37 µM
T4 sequence (whole entry): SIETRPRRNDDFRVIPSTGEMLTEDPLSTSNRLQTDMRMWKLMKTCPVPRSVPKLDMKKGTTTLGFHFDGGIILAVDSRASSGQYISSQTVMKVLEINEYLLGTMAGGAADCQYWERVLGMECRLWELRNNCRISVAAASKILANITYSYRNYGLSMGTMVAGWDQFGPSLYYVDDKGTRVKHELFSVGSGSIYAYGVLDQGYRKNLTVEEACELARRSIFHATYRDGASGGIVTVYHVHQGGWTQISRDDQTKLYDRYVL

[9] = test system: N/A; assay: Trypanosoma cruzi proteasome luciferase counter-screen; type: functional; set-up: scale not given: direction of the effect not stated beside the values; settings: 9.37 µM
[10] = species: Homo sapiens; assay: To identify inhibition of the IFN signalling (Jak-Stat) pathway via expression of an eGFP reporter gene under the control of an IFN-stimulated response element (ISRE) containing MxA promoter.; type: functional; set-up: scale not given: direction of the effect not stated beside the values; settings: 30 µM
[11] = target: Shiga toxin 2 (Escherichia coli O157:H7) (UniProt P09385+P09386); assay: E. coli 0.157:H7 Shiga Toxin SOP - stx2 screening assay; type: functional; set-up: scale not given: direction of the effect not stated beside the values; settings: 30 µM
[12] = target: T5, Tyrosyl-tRNA synthetase, putative (Trypanosoma cruzi (strain CL Brener)) (UniProt Q4DSP6); assay: Trypanosoma cruzi tyrosyl tRNA synthetase (TcYRS) _High Tyrosine SOP; type: functional; set-up: scale not given: in the data most compounds retested in dose-response had high values; settings: 30 µM
T5 sequence (whole entry): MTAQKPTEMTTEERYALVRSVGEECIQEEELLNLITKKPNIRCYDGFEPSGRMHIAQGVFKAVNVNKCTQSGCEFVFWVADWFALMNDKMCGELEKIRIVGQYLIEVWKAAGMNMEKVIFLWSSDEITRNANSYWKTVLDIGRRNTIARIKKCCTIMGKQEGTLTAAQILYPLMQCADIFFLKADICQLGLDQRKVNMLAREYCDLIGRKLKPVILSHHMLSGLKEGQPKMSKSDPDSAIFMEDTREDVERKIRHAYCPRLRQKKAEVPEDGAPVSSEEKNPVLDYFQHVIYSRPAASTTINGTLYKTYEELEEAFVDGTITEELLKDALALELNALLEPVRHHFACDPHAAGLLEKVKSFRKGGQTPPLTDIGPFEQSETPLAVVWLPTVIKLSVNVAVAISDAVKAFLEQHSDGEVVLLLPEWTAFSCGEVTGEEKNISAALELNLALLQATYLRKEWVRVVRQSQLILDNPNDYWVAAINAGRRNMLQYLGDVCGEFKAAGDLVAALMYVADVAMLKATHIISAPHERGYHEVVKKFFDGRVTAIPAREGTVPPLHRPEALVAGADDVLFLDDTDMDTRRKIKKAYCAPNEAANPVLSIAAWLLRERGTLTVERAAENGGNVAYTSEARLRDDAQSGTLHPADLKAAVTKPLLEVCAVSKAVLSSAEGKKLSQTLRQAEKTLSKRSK

[13] = target: T5, Tyrosyl-tRNA synthetase, putative (Trypanosoma cruzi (strain CL Brener)); assay: Trypanosoma cruzi tyrosyl tRNA synthetase (TcYRS) SOP; type: functional; set-up: scale not given: direction of the effect not stated beside the values; settings: 30 µM
[14] = target: Chromo domain-containing protein 1 (Saccharomyces cerevisiae (strain ATCC 204508 / S288c) (Baker's yeast)) (UniProt P32657); assay: ScCHD-1 Enzyme Inhibition Assay; type: functional; set-up: scale not given: in the data most compounds retested in dose-response had high values; settings: 30 µM
[15] = target: T6, Methionyl-tRNA synthetase, putative (Leishmania donovani (strain BPK282A1)) (UniProt E9BF75); assay: Leishmania donovani Methionine tRNA synthetase (LdMetRS):v7. Dose response assay; type: functional; set-up: conc 80 nM, time 150 minutes
T6 sequence (whole entry): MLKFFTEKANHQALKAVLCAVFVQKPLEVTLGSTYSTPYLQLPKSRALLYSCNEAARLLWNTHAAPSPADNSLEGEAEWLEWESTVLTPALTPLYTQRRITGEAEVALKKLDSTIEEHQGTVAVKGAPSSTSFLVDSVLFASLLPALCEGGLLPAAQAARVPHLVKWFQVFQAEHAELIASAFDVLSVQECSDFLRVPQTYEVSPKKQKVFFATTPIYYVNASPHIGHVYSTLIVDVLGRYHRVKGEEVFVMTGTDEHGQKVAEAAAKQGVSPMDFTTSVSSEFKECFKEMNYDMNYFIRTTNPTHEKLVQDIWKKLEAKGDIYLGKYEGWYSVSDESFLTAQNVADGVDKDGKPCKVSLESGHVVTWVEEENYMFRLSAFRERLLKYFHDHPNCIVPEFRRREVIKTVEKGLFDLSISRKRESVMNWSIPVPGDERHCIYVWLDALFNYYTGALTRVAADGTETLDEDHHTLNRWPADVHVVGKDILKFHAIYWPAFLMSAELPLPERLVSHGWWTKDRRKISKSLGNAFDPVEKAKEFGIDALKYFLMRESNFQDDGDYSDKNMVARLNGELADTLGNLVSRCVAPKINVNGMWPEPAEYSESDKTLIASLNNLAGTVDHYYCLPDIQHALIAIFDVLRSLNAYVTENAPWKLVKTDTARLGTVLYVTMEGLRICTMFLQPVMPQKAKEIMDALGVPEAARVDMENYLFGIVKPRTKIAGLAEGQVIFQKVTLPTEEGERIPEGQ

Sequence of Sialic acid-binding Ig-like lectin 9 (Homo sapiens) (Q9Y336 whole entry): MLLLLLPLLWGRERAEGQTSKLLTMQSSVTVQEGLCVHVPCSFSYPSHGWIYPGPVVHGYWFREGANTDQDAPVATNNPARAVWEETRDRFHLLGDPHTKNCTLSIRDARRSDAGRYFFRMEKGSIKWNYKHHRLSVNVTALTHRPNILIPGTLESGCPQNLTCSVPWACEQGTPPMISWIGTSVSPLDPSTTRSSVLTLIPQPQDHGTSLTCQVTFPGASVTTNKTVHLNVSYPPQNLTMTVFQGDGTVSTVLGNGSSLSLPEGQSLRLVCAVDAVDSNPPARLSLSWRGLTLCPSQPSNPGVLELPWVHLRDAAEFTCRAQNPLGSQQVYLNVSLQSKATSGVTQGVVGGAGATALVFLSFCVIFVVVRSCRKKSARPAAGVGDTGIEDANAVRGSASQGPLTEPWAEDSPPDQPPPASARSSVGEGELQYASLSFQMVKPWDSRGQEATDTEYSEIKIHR
Sequence of Chromo domain-containing protein 1 (Saccharomyces cerevisiae (strain ATCC 204508 / S288c) (Baker's yeast)) (P32657 whole entry, the tested form may be a part): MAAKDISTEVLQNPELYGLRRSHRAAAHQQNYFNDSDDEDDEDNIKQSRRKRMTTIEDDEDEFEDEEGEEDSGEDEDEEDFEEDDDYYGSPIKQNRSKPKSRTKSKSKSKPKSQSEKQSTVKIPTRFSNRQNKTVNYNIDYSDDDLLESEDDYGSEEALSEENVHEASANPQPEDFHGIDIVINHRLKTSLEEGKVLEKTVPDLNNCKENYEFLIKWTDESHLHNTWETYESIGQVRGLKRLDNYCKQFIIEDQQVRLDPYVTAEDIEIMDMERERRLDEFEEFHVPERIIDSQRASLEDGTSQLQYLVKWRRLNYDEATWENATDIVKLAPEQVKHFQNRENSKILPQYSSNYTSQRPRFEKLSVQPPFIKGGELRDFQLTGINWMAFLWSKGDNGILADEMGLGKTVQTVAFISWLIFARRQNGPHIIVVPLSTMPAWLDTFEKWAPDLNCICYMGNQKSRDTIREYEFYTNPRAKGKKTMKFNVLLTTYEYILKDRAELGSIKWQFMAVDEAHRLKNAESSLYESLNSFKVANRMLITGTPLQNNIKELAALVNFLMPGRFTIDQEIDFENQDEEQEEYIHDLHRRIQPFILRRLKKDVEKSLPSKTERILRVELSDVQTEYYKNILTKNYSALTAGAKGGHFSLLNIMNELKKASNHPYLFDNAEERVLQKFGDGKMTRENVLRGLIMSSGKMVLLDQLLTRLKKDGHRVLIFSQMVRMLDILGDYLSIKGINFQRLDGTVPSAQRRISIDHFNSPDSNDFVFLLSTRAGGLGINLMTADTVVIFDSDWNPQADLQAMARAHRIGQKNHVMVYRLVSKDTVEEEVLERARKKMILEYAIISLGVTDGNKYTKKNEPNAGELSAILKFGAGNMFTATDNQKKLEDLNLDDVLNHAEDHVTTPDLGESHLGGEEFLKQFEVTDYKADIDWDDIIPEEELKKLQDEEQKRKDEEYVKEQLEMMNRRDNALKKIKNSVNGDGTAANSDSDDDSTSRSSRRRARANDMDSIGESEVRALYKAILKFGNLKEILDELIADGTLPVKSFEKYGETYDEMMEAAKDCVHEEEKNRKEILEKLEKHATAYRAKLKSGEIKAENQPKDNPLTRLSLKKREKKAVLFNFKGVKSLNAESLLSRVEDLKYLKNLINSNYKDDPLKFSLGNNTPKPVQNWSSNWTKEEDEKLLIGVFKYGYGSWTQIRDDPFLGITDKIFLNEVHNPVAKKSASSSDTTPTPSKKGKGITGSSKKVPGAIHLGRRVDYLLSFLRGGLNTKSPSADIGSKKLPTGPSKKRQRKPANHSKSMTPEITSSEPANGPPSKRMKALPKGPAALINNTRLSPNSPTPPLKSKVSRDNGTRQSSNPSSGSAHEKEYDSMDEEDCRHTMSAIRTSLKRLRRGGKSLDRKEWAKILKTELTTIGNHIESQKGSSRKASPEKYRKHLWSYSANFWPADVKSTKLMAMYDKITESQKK
Sequence of Protein translocase subunit SecA (Escherichia coli (strain K12)) (P10408 whole entry): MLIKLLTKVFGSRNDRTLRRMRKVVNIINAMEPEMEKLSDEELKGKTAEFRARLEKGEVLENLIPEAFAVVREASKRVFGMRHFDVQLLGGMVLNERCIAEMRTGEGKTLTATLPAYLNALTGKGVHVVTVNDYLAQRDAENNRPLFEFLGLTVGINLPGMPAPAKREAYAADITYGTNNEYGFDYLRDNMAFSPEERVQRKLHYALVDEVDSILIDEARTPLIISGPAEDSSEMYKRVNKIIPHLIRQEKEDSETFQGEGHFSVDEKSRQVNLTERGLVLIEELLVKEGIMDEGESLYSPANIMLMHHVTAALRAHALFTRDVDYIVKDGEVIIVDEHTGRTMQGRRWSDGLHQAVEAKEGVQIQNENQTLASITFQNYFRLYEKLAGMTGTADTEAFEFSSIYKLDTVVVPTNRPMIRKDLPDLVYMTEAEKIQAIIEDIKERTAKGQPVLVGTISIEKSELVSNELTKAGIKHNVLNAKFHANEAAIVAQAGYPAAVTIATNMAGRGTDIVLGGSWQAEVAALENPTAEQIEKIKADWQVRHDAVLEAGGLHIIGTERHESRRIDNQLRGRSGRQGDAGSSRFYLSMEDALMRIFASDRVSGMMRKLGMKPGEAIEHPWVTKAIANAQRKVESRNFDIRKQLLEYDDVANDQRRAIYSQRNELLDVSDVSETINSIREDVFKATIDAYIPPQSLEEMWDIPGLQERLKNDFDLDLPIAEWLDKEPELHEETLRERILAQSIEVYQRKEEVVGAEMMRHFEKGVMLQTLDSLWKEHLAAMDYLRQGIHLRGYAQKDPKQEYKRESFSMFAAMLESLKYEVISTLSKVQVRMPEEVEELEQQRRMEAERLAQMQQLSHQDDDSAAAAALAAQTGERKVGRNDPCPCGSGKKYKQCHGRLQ

Compound: CC(Cn1cccn1)NCc1csc(-c2cccs2)n1 (centres undefined)
- Percent Effect [1]: -0.415%
- Percent Effect [2]: 5.41%
- Percent Effect [3]: -4.5%
- Percent Effect [4]: -7.34%
- Percent Effect [5]: -3.93%
- Percent Effect [6]: -4.81%
- Percent Effect [7]: -0.802%
- Percent Effect [8]: 79.3% and 83.2% and 84%
- Percent Effect [9]: 52.8% and 51.5%
- Percent Effect [10]: 17.6%
- Percent Effect [11]: 21.1%
- Percent Effect [12]: 7.39%
- Percent Effect [13]: 13.6%
- Percent Effect [14]: -4.55%

Compound: O=C(Nc1cccnc1)[C@H]1COC[C@H]2CN(C3CCCC3)C[C@H]21
- Percent Effect [1]: -5.23%
- Percent Effect [2]: 8.11%
- Percent Effect [3]: 5.33%
- Percent Effect [4]: 1.79%
- Percent Effect [5]: 1.44%
- Percent Effect [6]: 2.15%
- Percent Effect [7]: 3.33%
- Percent Effect [8]: 10.2%
- Percent Effect [10]: -5.51%
- Percent Effect [11]: -10.3%
- Percent Effect [12]: 4.95%
- Percent Effect [13]: 11%
- Percent Effect [14]: -4.54%

Compound: Oc1cc(Cl)cc(Cl)c1
- PXC50 ([15]; MAX_EFFECT 13.49809886): < 3
- PXC50 ([15]; MAX_EFFECT 17.06263499): < 3

Compound: COCCN1CCC2(COCc3cnc(N4CCOCC4)nc32)C1 (centres undefined)
- Percent Effect [1]: -9.09%
- Percent Effect [2]: 2.67%
- Percent Effect [3]: -3.07%
- Percent Effect [4]: 7.61%
- Percent Effect [5]: -2.45%
- Percent Effect [6]: -5.91%
- Percent Effect [7]: -2.1%
- Percent Effect [8]: 2.03%
- Percent Effect [10]: 21.1%
- Percent Effect [11]: -12%
- Percent Effect [12]: -4.25%
- Percent Effect [13]: -1.28%
- Percent Effect [14]: -8.27%

Compound: Cc1cc(Cl)cc(Cl)c1O
- PXC50 ([15]; MAX_EFFECT 7.127429806): < 3
- PXC50 ([15]; MAX_EFFECT 14.63878327): < 3
